Test results from PubChem BioAssay (Tox21).
Unmarked numbers belong to inactive results. A call without a number means that no potency is given here. Active and inactive are the calls of the source. Calls come from the whole dose curve; as a rule, active = well fitted curve in the direction sought with a large enough effect in the repeat runs; inconclusive = weak or mixed curves; inactive = flat fitted curve, though single readings scatter.

Test: qHTS assay to test for compound auto fluorescence at 460 nm (blue) in HepG2 cell free culture (AID 720685)
Settings: Cell-free culture medium, blue autofluorescence 405/460 nm; series mostly up to 91.3 µM
Description: U.S. Tox21 Program National Center for Advancing Translational Sciences [NCATS] NIH Chemical Genomics Center [NCGC] U.S. Environmental Protection Agency [EPA] National Institutes of Environmental Health Sciences [NIEHS] National Toxicology Program [NTP] U.S. Food and Drug Administration [FDA] Tox21 Assay Overview: Compound auto fluorescence often interferes with screening of the compound library against various biological targets and signaling pathways. Some of these compounds may have fluorophoric properties. Such properties may interfere with the assay outputs resulting in false positives and/or negatives. To decrease such complications and ensure the compound activities are relevant in terms of biological response, the Tox21 10K compound library was screened for auto fluorescence. From the fluorophores used as reporter signals in our screening assays, the auto fluorescence equivalencies of compounds against three fluorophores have been evaluated: Triamterene, Fluorescein and Rose Bengal sodium for blue, green and red fluorescence, respectively. The fluorescence intensities were measured using Excitation/Emission wavelengths at 405/460nm, 485/535nm and 540/590nm for blue, green and red labels, respectively. This assay includes the blue fluorescence data.
Tox21 Assay Protocol Summary: 5 uL of culture medium (MEM containing 10% FBS) per well was dispensed into black wall/clear bottom 1536-well plates using a Multidrop Combi Dispenser (ThermoFisher Scientific, Waltham, MA). After 23 nL compound or DMSO vehicle was transferred into assay plate by a pintool work station (Kalypsys, San Diego, CA), fluorescence intensities in the assay plates were measured by an Envision (PerkinElmer, Shelton, CT) plate reader using three labels for measuring blue, green and red fluorescence at […] 460, 535 and 590nm respectively.

Row | SMILES | Potency | fluorescence, % of fluorescent control
1 | CC1CCCO1 (stereo not given) | inactive | 
2 | CC/C=C\C/C=C\C/C=C\CCCCCCCC(=O)OCC | inactive | 
3 | c1ccc(CNc2ncnc3c2ncn3C2CCCCO2)cc1 (stereo not given) | inactive | 
4 | COc1ccc(C2C(=O)c3ccccc3C2=O)cc1 | inactive | 
5 | CC(CCc1ccc(O)cc1)NCCc1ccc(O)c(O)c1 (stereo not given) | inactive | 
6 | CCN(CC)C(=O)/C(C#N)=C/c1cc(O)c(O)c([N+](=O)[O-])c1 | inactive | 
7 | CCCCCCCCCCCCCC(=O)OCC(O)CO (stereo not given) | inactive | 
8 | O=C(CCS)OCC(COC(=O)CCS)(COC(=O)CCS)COC(=O)CCS | inactive | 
9 | CCN(CC)c1cccc(O)c1 | inactive | 
10 | Nc1ccc(N=Nc2ccc(N)cc2)cc1 | inactive | 
11 | ClC1=C(Cl)C1(Cl)Cl | inactive | 
12 | O=C(O)c1cccc(C[C@@H]2COc3ccc(OCc4nc5cc(F)ccc5s4)cc3[C@@H]2O)c1 | inactive | 
13 | CCN(Cc1cccc(S(=O)(=O)O)c1)c1ccc(C(=C2C=CC(=[N+](CC)Cc3cccc(S(=O)(=O)O)c3)C=C2)c2ccccc2S(=O)(=O)[O-])cc1 | inactive | 
14 | CCCCCCC(CO)CCCC (stereo not given) | inactive | 
15 | CC1=CC[C@@]23C[C@@H]1C(C)(C)[C@@H]2CC[C@H]3C | inactive | 
16 | CCCCCCCC(=O)OCCCCCC | inactive | 
17 | C=CCOC(=O)COCCC(C)C | inactive | 
18 | Nc1ccc(S(=O)(=O)NCc2ccccc2)cc1 | inactive | 
19 | CC1CCC(C(C)CS)CC1S (stereo not given) | inactive | 
20 | CC(=O)NCCO | inactive | 

Row | SMILES | Potency | fluorescence, % of fluorescent control
21 | NC(=O)CCCCC(N)=O | inactive | 
22 | CCCc1nc2c(C)cc(-c3nc4ccccc4n3C)cc2n1Cc1ccc(-c2ccccc2C(=O)O)cc1 | inactive | 
23 | CC(C)(C(=O)c1cccnc1)c1cccnc1 |  | -0.0441% [at 18.6 µM]
24 | O=NN(CCCl)C(=O)NCCCl | inactive | 
25 | Cc1ccc(Cl)cc1N | inactive | 
26 | O=C(O)CNC(=O)c1ccccc1I | inactive | 
27 | CN1C(CSCC(F)(F)F)Nc2cc(Cl)c(S(N)(=O)=O)cc2S1(=O)=O (stereo not given) | inactive | 
28 | CCC(=O)OCc1ccc(OC)cc1 | inactive | 
29 | O=C(C(=O)c1ccco1)c1ccco1 | inactive | 
30 | FC(F)(F)C(F)(F)C(F)(F)C(F)(F)CCI | inactive | 
31 | c1ccc(CCCc2ccncc2)cc1 | inactive | 
32 | COc1ccc(N)c([N+](=O)[O-])c1 | inactive | 
33 | CC[C@H]1OC(=O)[C@H](C)[C@@H](O[C@H]2C[C@@](C)(OC)[C@@H](O)[C@H](C)O2)[C@H](C)[C@@H](O[C@@H]2O[C@H](C)C[C@H](N(C)C)[C@H]2O)[C@](C)(O)C[C@@H](C)/C(=N\OCOCCOC)[C@H](C)[C@@H](O)[C@]1(C)O | inactive | 
34 | CCCCCCC(O)CCCCCCCCCCC(=O)OC (stereo not given) | inactive | 
35 | SCCc1cnccn1 | inactive | 
36 | Cc1ccc(Nc2c(F)cccc2Cl)c(CC(=O)O)c1 | inactive | 
37 | O=C(c1ccccc1)C1CCC1 | inactive | 
38 | CC1=CC[C@@H]2C[C@H]1C2(C)C |  | 0.0508% [at 18.6 µM]
39 | O=C(O)CCC(=O)c1ccc(-c2ccccc2)cc1 |  | -0.0525% [at 18.6 µM]
40 | CC(C)Cc1ccc(CC(=O)O)cc1 | inactive | 
